The supplement of paper PMC10849652
The full data set covers some 7,900 targets. This sample favours those with a hit. About 0.6% of all pairs of compound and target were hits.

Compound: Cc1cn(-c2cc(NC(=O)c3ccc(C)c(Nc4nccc(-c5cccnc5)n4)c3)cc(C(F)(F)F)c2)cn1 [nilotinib]
Assay: log2 fold change, soluble protein after heating vs DMSO (PISA); higher = thermal stabilisation; K562 cells, 10 uM, 30 min; active = over 0.2 and 3.5 SD of the protein, either way, in both replicates (recomputed)
Method in brief: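 K562 cells (2×10^6 cells/mL) were treated with 10 μM compound for 30 min, and aliquots were heated for 3 min over 48°C-58°C. Pooled aliquots were extracted in PBS with 0.5% NP-40 at 4°C, and the supernatant after 21,000xg for 90 min was measured by TMTpro 16plex LC-MS/MS with channel sums equalised. Reported thermal stability, relative to control samples and from duplicates, is a log2 fold change.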

UniProt Q9BYN0, sequence (Q9BYN0 whole entry, looked up): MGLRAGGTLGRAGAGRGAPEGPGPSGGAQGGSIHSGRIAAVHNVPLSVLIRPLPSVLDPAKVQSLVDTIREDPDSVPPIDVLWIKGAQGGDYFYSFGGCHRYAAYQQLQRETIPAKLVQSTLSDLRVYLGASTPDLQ
UniProt Q96CW6, sequence (Q96CW6 whole entry, looked up): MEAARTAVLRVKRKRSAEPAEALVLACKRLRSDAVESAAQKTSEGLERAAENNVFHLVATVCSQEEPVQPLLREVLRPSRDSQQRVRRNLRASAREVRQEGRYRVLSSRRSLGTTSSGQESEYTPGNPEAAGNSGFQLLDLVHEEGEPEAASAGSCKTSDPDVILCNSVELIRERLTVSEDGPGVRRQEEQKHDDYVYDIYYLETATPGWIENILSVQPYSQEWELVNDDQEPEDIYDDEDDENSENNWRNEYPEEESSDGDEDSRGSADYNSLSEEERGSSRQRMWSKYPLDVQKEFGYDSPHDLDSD
UniProt P36897, sequence (P36897 whole entry, looked up): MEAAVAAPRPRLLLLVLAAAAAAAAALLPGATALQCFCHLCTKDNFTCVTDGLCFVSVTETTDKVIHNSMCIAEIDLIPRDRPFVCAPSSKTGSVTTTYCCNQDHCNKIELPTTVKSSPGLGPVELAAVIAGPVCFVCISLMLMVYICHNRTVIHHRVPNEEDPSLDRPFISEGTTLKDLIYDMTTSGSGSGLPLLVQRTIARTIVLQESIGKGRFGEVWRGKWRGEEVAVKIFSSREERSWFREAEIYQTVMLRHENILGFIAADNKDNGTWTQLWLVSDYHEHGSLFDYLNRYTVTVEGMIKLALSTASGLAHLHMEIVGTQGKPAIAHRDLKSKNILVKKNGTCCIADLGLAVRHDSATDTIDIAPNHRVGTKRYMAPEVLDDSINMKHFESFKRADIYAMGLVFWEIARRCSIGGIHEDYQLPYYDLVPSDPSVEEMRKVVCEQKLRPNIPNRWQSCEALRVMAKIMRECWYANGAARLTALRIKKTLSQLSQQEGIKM
UniProt Q5JUR7, sequence (Q5JUR7 whole entry, looked up): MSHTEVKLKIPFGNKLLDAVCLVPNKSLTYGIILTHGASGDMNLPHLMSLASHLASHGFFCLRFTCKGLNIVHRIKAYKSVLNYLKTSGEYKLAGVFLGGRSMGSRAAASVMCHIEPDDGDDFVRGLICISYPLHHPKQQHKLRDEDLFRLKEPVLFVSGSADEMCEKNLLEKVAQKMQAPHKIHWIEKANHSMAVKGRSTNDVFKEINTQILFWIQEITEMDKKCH
UniProt O95359, sequence (O95359 whole entry, looked up): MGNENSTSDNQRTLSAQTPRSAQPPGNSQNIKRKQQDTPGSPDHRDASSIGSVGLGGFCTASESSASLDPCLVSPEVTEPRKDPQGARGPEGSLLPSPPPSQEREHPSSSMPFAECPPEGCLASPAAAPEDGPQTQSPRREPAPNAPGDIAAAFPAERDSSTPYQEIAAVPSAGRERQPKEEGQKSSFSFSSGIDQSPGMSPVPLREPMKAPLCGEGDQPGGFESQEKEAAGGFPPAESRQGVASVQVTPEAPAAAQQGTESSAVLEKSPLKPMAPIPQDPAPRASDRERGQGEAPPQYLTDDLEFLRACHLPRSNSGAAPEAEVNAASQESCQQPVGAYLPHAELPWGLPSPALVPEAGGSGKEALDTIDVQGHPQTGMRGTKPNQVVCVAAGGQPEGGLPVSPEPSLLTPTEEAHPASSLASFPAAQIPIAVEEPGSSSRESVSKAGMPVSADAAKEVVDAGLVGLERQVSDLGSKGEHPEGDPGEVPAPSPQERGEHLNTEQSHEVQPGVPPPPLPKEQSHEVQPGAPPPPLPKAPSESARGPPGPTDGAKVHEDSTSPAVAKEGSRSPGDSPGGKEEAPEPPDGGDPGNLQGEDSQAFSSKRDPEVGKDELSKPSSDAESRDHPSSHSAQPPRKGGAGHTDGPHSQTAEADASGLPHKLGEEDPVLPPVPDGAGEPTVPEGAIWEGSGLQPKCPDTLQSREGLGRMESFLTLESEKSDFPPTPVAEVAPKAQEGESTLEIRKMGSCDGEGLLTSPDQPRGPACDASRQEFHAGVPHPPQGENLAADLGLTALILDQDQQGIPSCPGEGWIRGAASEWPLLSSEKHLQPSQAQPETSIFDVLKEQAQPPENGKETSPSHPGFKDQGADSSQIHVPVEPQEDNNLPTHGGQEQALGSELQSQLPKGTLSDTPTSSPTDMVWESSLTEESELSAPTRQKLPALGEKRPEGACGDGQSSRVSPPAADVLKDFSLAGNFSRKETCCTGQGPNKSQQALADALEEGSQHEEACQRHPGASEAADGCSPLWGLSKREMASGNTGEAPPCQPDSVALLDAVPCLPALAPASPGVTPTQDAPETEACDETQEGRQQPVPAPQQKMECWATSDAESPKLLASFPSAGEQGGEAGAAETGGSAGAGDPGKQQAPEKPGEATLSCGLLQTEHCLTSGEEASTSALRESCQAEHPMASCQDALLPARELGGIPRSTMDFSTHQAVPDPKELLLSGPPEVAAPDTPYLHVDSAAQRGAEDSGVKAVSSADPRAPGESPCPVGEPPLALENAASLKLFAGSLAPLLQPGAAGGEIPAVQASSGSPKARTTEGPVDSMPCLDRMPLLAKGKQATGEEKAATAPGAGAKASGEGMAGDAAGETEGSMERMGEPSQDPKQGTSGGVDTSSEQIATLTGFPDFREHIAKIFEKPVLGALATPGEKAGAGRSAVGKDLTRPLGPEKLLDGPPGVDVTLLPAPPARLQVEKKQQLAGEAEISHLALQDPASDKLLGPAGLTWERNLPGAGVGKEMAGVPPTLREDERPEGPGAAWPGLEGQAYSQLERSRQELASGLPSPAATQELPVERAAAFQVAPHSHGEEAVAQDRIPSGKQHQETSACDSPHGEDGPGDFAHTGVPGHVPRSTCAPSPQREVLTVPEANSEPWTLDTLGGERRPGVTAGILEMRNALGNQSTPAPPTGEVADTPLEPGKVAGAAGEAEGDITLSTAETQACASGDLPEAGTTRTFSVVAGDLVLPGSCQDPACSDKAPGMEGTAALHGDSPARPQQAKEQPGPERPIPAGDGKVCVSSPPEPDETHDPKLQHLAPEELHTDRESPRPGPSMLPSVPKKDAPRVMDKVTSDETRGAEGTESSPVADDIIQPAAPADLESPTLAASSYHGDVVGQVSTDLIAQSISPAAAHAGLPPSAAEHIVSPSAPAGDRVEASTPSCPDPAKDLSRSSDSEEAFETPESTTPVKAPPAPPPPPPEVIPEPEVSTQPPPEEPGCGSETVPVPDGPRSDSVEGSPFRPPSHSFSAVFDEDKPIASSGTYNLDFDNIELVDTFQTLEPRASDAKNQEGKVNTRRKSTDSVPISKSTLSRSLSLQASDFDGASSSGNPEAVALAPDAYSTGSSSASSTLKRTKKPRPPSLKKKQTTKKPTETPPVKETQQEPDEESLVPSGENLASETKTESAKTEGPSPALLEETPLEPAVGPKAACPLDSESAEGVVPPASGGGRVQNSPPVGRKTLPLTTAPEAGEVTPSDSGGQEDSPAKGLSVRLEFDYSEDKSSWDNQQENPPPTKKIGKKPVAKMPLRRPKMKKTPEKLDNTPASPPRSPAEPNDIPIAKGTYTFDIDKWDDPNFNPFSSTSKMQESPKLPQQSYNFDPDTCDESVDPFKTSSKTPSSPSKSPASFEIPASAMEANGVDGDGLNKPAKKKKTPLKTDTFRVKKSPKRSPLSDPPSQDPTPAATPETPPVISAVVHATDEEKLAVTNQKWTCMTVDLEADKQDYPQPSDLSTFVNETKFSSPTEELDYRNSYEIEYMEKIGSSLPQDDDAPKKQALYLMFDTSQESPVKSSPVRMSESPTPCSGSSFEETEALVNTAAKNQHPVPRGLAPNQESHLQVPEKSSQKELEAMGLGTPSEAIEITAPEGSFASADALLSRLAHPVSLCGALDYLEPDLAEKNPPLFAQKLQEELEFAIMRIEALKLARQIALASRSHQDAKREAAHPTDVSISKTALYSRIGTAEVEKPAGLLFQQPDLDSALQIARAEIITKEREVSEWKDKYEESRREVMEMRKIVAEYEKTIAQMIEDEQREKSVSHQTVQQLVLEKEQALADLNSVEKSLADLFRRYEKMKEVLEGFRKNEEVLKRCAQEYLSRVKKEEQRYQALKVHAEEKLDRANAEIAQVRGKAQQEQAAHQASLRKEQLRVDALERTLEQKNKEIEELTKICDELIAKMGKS
UniProt P12931, sequence (P12931 whole entry, looked up): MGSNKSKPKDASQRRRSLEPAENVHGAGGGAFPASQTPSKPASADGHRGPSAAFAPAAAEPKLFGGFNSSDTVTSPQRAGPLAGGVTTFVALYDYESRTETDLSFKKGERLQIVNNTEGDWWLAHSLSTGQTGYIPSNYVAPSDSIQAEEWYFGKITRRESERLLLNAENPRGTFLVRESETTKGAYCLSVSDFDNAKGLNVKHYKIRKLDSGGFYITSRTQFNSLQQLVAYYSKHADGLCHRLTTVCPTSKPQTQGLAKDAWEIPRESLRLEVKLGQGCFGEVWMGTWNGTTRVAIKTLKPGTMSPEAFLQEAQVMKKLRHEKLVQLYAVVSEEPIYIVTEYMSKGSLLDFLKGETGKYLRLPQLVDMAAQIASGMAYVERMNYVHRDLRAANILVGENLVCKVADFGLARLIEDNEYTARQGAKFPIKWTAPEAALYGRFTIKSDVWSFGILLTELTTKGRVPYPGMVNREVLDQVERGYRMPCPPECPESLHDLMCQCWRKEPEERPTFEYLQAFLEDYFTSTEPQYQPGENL
UniProt Q01085, sequence (Q01085 whole entry, looked up): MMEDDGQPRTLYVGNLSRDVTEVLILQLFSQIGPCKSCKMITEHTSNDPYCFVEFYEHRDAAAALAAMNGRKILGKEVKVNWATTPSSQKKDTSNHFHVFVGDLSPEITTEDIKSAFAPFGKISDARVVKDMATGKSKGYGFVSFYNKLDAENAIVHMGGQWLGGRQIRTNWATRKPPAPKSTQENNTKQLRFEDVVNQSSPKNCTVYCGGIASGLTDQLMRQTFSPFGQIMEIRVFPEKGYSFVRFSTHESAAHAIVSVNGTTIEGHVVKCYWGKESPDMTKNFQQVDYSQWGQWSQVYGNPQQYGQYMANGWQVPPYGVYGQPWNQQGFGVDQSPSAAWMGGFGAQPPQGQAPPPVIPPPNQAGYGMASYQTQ

log2 fold change, inactive:
SMAP (UniProt O00193) -0.004
TGFBR1 isoform 2 (UniProt P36897) -0.049
SLC7A6OS (UniProt Q96CW6) -0.019
TK1 (UniProt P04183) -0.002
TACC2 (UniProt O95359) 0.027
TEX30 (UniProt Q5JUR7) -0.147
TATDN2 (UniProt Q93075) 0.137
STK11IP (UniProt Q8N1F8) -0.081
SRXN1 (UniProt Q9BYN0) -0.017
SSRP1 (UniProt Q08945) -0.025
STK38L (UniProt Q9Y2H1) -0.032
TAF9 (UniProt Q16594) 0.061
SP1 (UniProt P08047) 0.005
SRPRB (UniProt Q9Y5M8) 0.035
SLC38A7 (UniProt Q9NVC3) 0.05
SP100 isoform 4 (UniProt P23497) -0.02
TK1 (UniProt K7ERV3) -0.108
SLC44A2 isoform 2 (UniProt Q8IWA5) 0.13
TBC1D20 isoform 3 (UniProt Q96BZ9) 0.07
SRSF6 (UniProt Q13247) 0.155
SPIRE1 (UniProt Q08AE8) 0.007
SRC isoform 2 (UniProt P12931) -0.041
SMG1 (UniProt Q96Q15) 0.03
SRCAP (UniProt Q6ZRS2) 0.072
SNRPB2 (UniProt P08579) 0.04
STARD3 (UniProt Q14849) 0.215
SNX15 (UniProt Q9NRS6) -0.064
TIAL1 isoform 2 (UniProt Q01085) -0.023
TENT5C (UniProt Q5VWP2) 0.002
SLC39A11 (UniProt Q8N1S5) -0.028
TFB2M (UniProt Q9H5Q4) -0.043
SSBP4 (UniProt Q9BWG4) 0.038
SYNE1 (UniProt Q8NF91) 0.021
SRFBP1 (UniProt Q8NEF9) 0.303
STRN (UniProt O43815) 0.014
SYNE2 isoform 2 (UniProt Q8WXH0) -0.115
SNX12 isoform 1 (UniProt Q9UMY4) -0.038
